Experimental data as given in PubChem BioAssay AID1159580 (chemical genetic matrix, 2015).
Screen size: about 5,500 compounds; about 2,000 (36%) were called active. Inconclusive results (about 18%) are left out. The list shows a part of the results. Values without a mark were called inactive. Cut-off read from the data, not from the text of the source: active = normalized growth mostly below about 0.91 (no sharp cut-off); inconclusive = no clear call, values can overlap the other calls; inactive = mostly above about 0.92.

Test: chemical genetic growth profiling, strain panel (AID 1159580);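 note: tested at 20 µM; growth read once vehicle control cultures reached saturation at 30 °C; 1 = growth at the plate median or of vehicle wells; lower values mean less growth of the strain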
Conditions: growth OD
[1] = S. cerevisiae deletion strains, locus YAL013W, strain DEP1, stronger effect = lower value
[2] = S. cerevisiae deletion strains, locus YBR229C, strain ROT2, stronger effect = lower value
[3] = S. cerevisiae deletion strains, locus YCL061C, strain MRC1, stronger effect = lower value
[4] = S. cerevisiae deletion strains, locus YDL101C, strain DUN1, stronger effect = lower value
[5] = S. cerevisiae deletion strains, locus YDL134C, strain PPH21, stronger effect = lower value
[6] = S. cerevisiae deletion strains, locus YDR150W, strain NUM1, stronger effect = lower value
[7] = S. cerevisiae deletion strains, locus YEL061C, strain CIN8, stronger effect = lower value
[8] = S. cerevisiae deletion strains, locus YGR078C, strain PAC10, stronger effect = lower value
[9] = S. cerevisiae deletion strains, locus YGR229C, strain SMI1, stronger effect = lower value
[10] = S. cerevisiae deletion strains, locus YHR030C, strain SLT2, stronger effect = lower value
[11] = S. cerevisiae deletion strains, locus YHR087W, strain rtc3, stronger effect = lower value
[12] = S. cerevisiae deletion strains, locus YJL187C, strain SWE1, stronger effect = lower value
[13] = S. cerevisiae deletion strains, locus YJR043C, strain POL32, stronger effect = lower value
[14] = S. cerevisiae deletion strains, locus YJR075W, strain HOC1, stronger effect = lower value
[15] = S. cerevisiae deletion strains, locus YLR039C, strain RIC1, stronger effect = lower value
[16] = S. cerevisiae deletion strains, locus YLR058C, strain SHM2 (second series), stronger effect = lower value
[17] = S. cerevisiae deletion strains, locus YLR085C, strain ARP6, stronger effect = lower value
[18] = S. cerevisiae deletion strains, locus YLR262C, strain YPT6, stronger effect = lower value
[19] = S. cerevisiae deletion strains, locus YML094W, strain GIM5, stronger effect = lower value
[20] = S. cerevisiae deletion strains, locus YMR219W, strain ESC1, stronger effect = lower value
[21] = S. cerevisiae deletion strains, locus YNL153C, strain GIM3, stronger effect = lower value
[22] = S. cerevisiae deletion strains, locus YNL298W, strain CLA4 (second series), stronger effect = lower value
[23] = S. cerevisiae deletion strains, locus YNL322C, strain KRE1, stronger effect = lower value
[24] = S. cerevisiae deletion strains, locus YNR030W, strain Alg12, stronger effect = lower value
[25] = S. cerevisiae deletion strains, locus YOL006C, strain TOP1, stronger effect = lower value
[26] = S. cerevisiae deletion strains, locus YPL055C, strain LGE1, stronger effect = lower value
[27] = S. cerevisiae deletion strains, locus YPL241C, strain CIN2, stronger effect = lower value
[28] = S. cerevisiae deletion strains, locus YPR135W, strain CTF4, stronger effect = lower value
[29] = S. cerevisiae strains, strain wild type, stronger effect = lower value
[30] = S. cerevisiae deletion strains, locus YKL190W, strain CNB1, stronger effect = lower value
[31] = S. cerevisiae deletion strains, locus YMR263W, strain SAP30, stronger effect = lower value

Question: For `Cc1ccc(COc2ccc(C)nc2[N+](=O)[O-])cc1`, which normalized growth [1] is on record?
Answer: 0.977

Question: And the normalized growth [2]?
Answer: 0.932

Question: And the normalized growth [3]?
Answer: 0.946

Question: And the normalized growth [4]?
Answer: 0.905

Question: What about the normalized growth [5] of the same compound?
Answer: 0.902 (active)

Question: And the normalized growth [6]?
Answer: 0.854

Question: What about the normalized growth [7] of the same compound?
Answer: 0.922

Question: And the normalized growth [8]?
Answer: 0.918 (active)

Question: And the normalized growth [9]?
Answer: 0.958

Question: What about the normalized growth [10] of the same compound?
Answer: 0.252 (active)

Question: And the normalized growth [11]?
Answer: 0.959

Question: And the normalized growth [12]?
Answer: 0.932 (active)

Question: What about the normalized growth [13] of the same compound?
Answer: 0.872 (active)

Question: What about the normalized growth [14] of the same compound?
Answer: 0.857 (active)

Question: And the normalized growth [15]?
Answer: 0.57 (active)

Question: What about the normalized growth [16] of the same compound?
Answer: 0.954

Question: And the normalized growth [17]?
Answer: 0.295 (active)

Question: And the normalized growth [18]?
Answer: 0.593 (active)

Question: And the normalized growth [19]?
Answer: 0.855 (active)

Question: What about the normalized growth [20] of the same compound?
Answer: 0.939 (active)

Question: And the normalized growth [21]?
Answer: 0.951

Question: What about the normalized growth [22] of the same compound?
Answer: 0.75 (active)

Question: And the normalized growth [23]?
Answer: 0.972

Question: And the normalized growth [24]?
Answer: 0.758 (active)

Question: And the normalized growth [25]?
Answer: 0.593 (active)

Question: What about the normalized growth [26] of the same compound?
Answer: 0.809

Question: And the normalized growth [27]?
Answer: 0.71 (active)

Question: And the normalized growth [28]?
Answer: 0.382 (active)

Question: And the normalized growth [29]?
Answer: 0.859 (active)

Question: Which results are given for `CN1CNc2c(c(=O)n(C)c(=O)n2C)C1`?
Answer: normalized growth [1]: 0.994; normalized growth [2]: 0.999; normalized growth [3]: 0.998; normalized growth [4]: 0.974; normalized growth [6]: 0.998; normalized growth [7]: 0.996; normalized growth [8]: 0.988; normalized growth [10]: 1.04; normalized growth [11]: 0.988; normalized growth [12]: 1.01; normalized growth [13]: 0.998; normalized growth [14]: 1.02; normalized growth [30]: 1.01; normalized growth [15]: 1.03; normalized growth [16]: 1; normalized growth [17]: 0.979; normalized growth [18]: 1.01; normalized growth [19]: 0.974; normalized growth [20]: 0.998; normalized growth [31]: 1; normalized growth (S. cerevisiae deletion strains, locus YNL128W, strain TEP1, stronger effect = lower value): 1; normalized growth [21]: 0.983; normalized growth [22]: 1.01; normalized growth [23]: 0.998; normalized growth [24]: 1; normalized growth [25]: 1.02; normalized growth [26]: 0.953; normalized growth [27]: 1.07; normalized growth [28]: 1.01; normalized growth [29]: 1

Question: For `O=C(N/N=C\c1ccccc1Cl)c1cccnc1`, which normalized growth [1] is on record?
Answer: 1.02

Question: And the normalized growth [2]?
Answer: 1

Question: What about the normalized growth [4] of the same compound?
Answer: 0.971

Question: What about the normalized growth [5] of the same compound?
Answer: 1.01

Question: What about the normalized growth [6] of the same compound?
Answer: 0.932

Question: What about the normalized growth [7] of the same compound?
Answer: 1.03

Question: And the normalized growth [8]?
Answer: 1

Question: What about the normalized growth [9] of the same compound?
Answer: 1.01

Question: What about the normalized growth [10] of the same compound?
Answer: 0.987

Question: And the normalized growth [11]?
Answer: 1.01

Question: And the normalized growth [12]?
Answer: 0.996

Question: And the normalized growth [13]?
Answer: 0.995

Question: And the normalized growth [14]?
Answer: 0.99

Question: And the normalized growth [30]?
Answer: 1.01

Question: What about the normalized growth [15] of the same compound?
Answer: 1.03

Question: And the normalized growth [16]?
Answer: 1.01

Question: And the normalized growth [17]?
Answer: 0.97

Question: And the normalized growth [18]?
Answer: 1.01

Question: And the normalized growth [19]?
Answer: 1

Question: What about the normalized growth [20] of the same compound?
Answer: 1

Question: What about the normalized growth [31] of the same compound?
Answer: 0.945

Question: And the normalized growth [21]?
Answer: 1

Question: What about the normalized growth [22] of the same compound?
Answer: 1

Question: And the normalized growth [23]?
Answer: 1

Question: And the normalized growth [24]?
Answer: 1.01

Question: What about the normalized growth [25] of the same compound?
Answer: 1.03

Question: And the normalized growth [26]?
Answer: 0.886

Question: And the normalized growth [27]?
Answer: 0.996

Question: What about the normalized growth [28] of the same compound?
Answer: 1
